This assay can be described thus: resazurin metabolic signal in HepG2 cells – cell-based, resazurin fluorescence, 24 h, PK04 Diversity Set, profiling panel (AID 1172). Note: test concentration not given here. The conditions noted are these: HepG2 viability, higher = more signal.
`CCN1C(=O)[C@H]2[C@H]3[C@H](O)[C@H](O)CC(=NOC[C@@H](O)[C@H]4O[C@@H]5OC(C)(C)O[C@@H]5[C@H]4O)[C@@H]3CC[C@H]2C1=O` returned a z-score of -1.27.

`CC(C)CON=C1C[C@@H](O)[C@@H](O)[C@@H]2[C@@H]3C(=O)N(Cc4ccc5c(c4)OCO5)C(=O)[C@@H]3CC[C@@H]12` gave a z-score of 0.344.

Compound `C=CC[C@@H]1C=C[C@H](ON=C2C[C@@H](O)[C@@H](O)[C@@H]3[C@@H]4C(=O)N(CC)C(=O)[C@@H]4CC[C@@H]23)[C@@H](CO)O1` yielded a z-score of -1.05.

With `CO[C@H]1COC(=O)CCC[C@H](C)[C@H](OC)COC(=O)CC=C[C@@H]1C`, the z-score worked out at 0.631.

`COc1ccc2c(c1)O[C@@H](c1cccc(C(F)(F)F)c1)[C@H](O)C2=O` registered a z-score of 0.669.

As to `CC(CCN1CCCc2nc(C)c(C)cc21)=NOC[C@@H](O)COCc1ccco1`, the z-score was determined as 0.365.

`CCN1C(=O)[C@H]2[C@H]3[C@H](O)[C@H](O)CC(=NO[C@@H]4O[C@H](CO)[C@@H](O)[C@H](O)[C@H]4O)[C@H]3CC[C@H]2C1=O` showed a z-score of -0.171.

As to `CCOC(=O)[C@H](CC(C)C)NC(=O)CCC1CC(OC(=O)NCc2ccc3c(c2)OCO3)CC2(CCCC(COC(=O)NCCOc3ccccc3)O2)O1` (stereo partly specified), the z-score is -0.167.

Consider `O=C1C2=CC[C@H]3C(=O)N(c4ccc(F)cc4F)C(=O)[C@H]3[C@H]2[C@H](O)[C@@H]2O[C@H]12`, for which the z-score came to 0.0059.

`CC(=O)OC[C@H]1O[C@H](C#CCCc2ccccc2)C=C[C@@H]1OC(C)=O` showed a z-score of -0.403.

In turn, `CC(C)=NOC(C)CN1CCCc2nc(C)c(C)cc21` (stereo unspecified) came in with a z-score of -0.249.

The record behind these values is PubChem BioAssay.
